Test [1] in a line: ACEA_ER_AUC_viability: ACEA Biosciences xCELLigence Real-Time Cell Analysis on Estrogen Receptor Agonism for Viability (AID 2283782).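 Further: continuous compound exposure with impedance area under curve over 80 h; hit means loss of impedance signal meaning reduced cell growth or viability.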 Summed up: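 T47D cells preconditioned in phenol red-free RPMI with charcoal-stripped FBS, then dosed with 8-point 1:4 series from 100 uM (up to 0.5% DMSO). Impedance monitored up to ~80 h; area-under-curve loss versus DMSO taken as viability.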

Test [2] addresses Estrogen receptor beta (Homo sapiens) (UniProt Q92731). In words: ATG_hERb_XSP1: Attagene TRANS-FACTORIAL Multi-Species (XSP1) HepG2 Assay for human Estrogen Receptor (ESR2) (AID 2283788). Summed up:
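HepG2 cells transiently transfected with GAL4-UAS multiplexed reporter units, 3 nM 6-alpha-fluorotestosterone present; 24 h exposure. Reporter mRNA measured by RT-PCR, fluorescent labelling and capillary electrophoresis; gain of signal fitted against DMSO.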

Test [3] in a line: ATG_M_06_XSP1: Attagene TRANS-FACTORIAL Multi-Species (XSP1) HepG2 Assay for M06 Transcription Factor (Internal Marker) (AID 2283790). Summed up: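 Transfected HepG2 multi-reporter system treated 24 h in the presence of 3 nM 6-alpha-fluorotestosterone. The M06 internal marker transcript was quantified by RT-PCR with capillary electrophoresis as a background control, and gain of signal was scored versus DMSO.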

Test [4] can be described thus: ATG_M_61_XSP1: Attagene TRANS-FACTORIAL Multi-Species (XSP1) HepG2 Assay for M61 Transcription Factor (Internal Marker) (AID 2283797). Summed up:
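HepG2 cells transiently transfected with multiplexed GAL4-driven reporter units, dosed 24 h with 3 nM 6-alpha-fluorotestosterone present. Reporter mRNA quantified by RT-PCR, 6-FAM labelling, HpaI digestion and capillary electrophoresis; internal-marker background control, gain of signal versus DMSO.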

Test [5] deals with Peroxisome proliferator-activated receptor gamma (Homo sapiens) (UniProt P37231). In words: ATG_hPPARg_XSP1: Attagene TRANS-FACTORIAL Multi-Species (XSP1) HepG2 Assay for human Peroxisome Proliferator-activated Receptor gamma (PPARg) (AID 2283800). Summed up:
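HepG2 cells transiently transfected with GAL4-UAS reporter units carrying chimeric NR-Gal4 proteins; 3 nM 6-alpha-fluorotestosterone present. After 24 h dosing, reporter mRNA quantified by RT-PCR and capillary electrophoresis; gain of signal relative to DMSO.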

Test [6] concerns the target mouse Peroxisome Proliferator-activated Receptor gamma (PPARg), Pparg (gene 19016) (UniProt P37238). In words: ATG_mPPARg_XSP1: Attagene TRANS-FACTORIAL Multi-Species (XSP1) HepG2 Assay for mouse Peroxisome Proliferator-activated Receptor gamma (PPARg) (AID 2283802). Summed up: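 HepG2 cells transiently transfected with GAL4-UAS reporter units driven by mouse PPARg–GAL4 chimera; 3 nM 6-alpha-fluorotestosterone present. After 24 h dosing, reporter mRNA quantified by RT-PCR, fluorescent labelling and capillary electrophoresis; gain of signal versus DMSO.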

Test [7] addresses Nuclear receptor subfamily 1 group I member 2 (Mus musculus) (UniProt O54915). In words: ATG_mPXR_XSP1: Attagene TRANS-FACTORIAL Multi-Species (XSP1) HepG2 Assay for mouse Pregnane X Receptor (PXR) (AID 2283803). Summed up: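 Transiently transfected HepG2 cells expressing a receptor-Gal4 chimera drive a GAL4-UAS reporter; 3 nM 6-alpha-fluorotestosterone included. Reporter mRNA read 24 h post-dose by RT-PCR and capillary electrophoresis; gain of signal relative to DMSO.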

Test [8] addresses frog Thyroid hormone Receptor alpha (TRa), thra-a (gene 397942) (UniProt P15204). In words: ATG_frTRa_XSP1: Attagene TRANS-FACTORIAL Multi-Species (XSP1) HepG2 Assay for frog Thyroid hormone Receptor alpha (TRa) (AID 2283804). Summed up:
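HepG2 cells transiently transfected with frog TRa-GAL4 chimeric reporter units, dosed 24 hr with 3 nM 6-alpha-fluorotestosterone present; reporter mRNA quantified by RT-PCR, fluorescent labelling and capillary electrophoresis, gain of signal versus DMSO.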

The subject of test [9] is turtle Thyroid Hormone Receptor, alpha (TRa), gene 101949057. As to the kind of experiment: ATG_trTRa_XSP1: Attagene TRANS-FACTORIAL Multi-Species (XSP1) HepG2 Assay for turtle Thyroid Hormone Receptor, alpha (TRa) (AID 2283806). The gist of the method: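 HepG2 cells transiently transfected with GAL4-UAS reporter units and chimeric receptor-Gal4 constructs, with 3 nM 6-alpha-fluorotestosterone present. Reporter mRNA was quantified 24 h after dosing by RT-PCR, 6-FAM labelling and capillary electrophoresis; gain of signal versus DMSO.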

Test [10] has as its target zebrafish Thyroid Hormone Receptor alpha (TRa), thraa (gene 30670) (UniProt Q98867). In words: ATG_zfTRa_XSP1: Attagene TRANS-FACTORIAL Multi-Species (XSP1) HepG2 Assay for zebrafish Thyroid Hormone Receptor alpha (TRa) (AID 2283807). Summed up: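 HepG2 cells transiently transfected with GAL4-UAS reporter units including a zebrafish TRa–Gal4 chimera, dosed 24 h with 3 nM 6-alpha-fluorotestosterone present. Reporter mRNA quantified by RT-PCR and capillary electrophoresis; gain versus DMSO.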

Test [11] has as its target human Thyroid hormone Receptor beta (TRb), THRB (gene 7068) (UniProt P10828). In words: ATG_hTRb_XSP1: Attagene TRANS-FACTORIAL Multi-Species (XSP1) HepG2 Assay for human Thyroid hormone Receptor beta (TRb) (AID 2283808). The gist of the method:
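HepG2 cells transiently transfected with reporter units driving GAL4-UAS reporters for chimeric NR-Gal4 proteins; 24 h chemical exposure with 3 nM 6-alpha-fluorotestosterone present. Reporter mRNA quantified by RT-PCR and capillary electrophoresis, gain of signal versus DMSO.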

In test [12] the target is zebrafish Thyroid Hormone Receptor beta (TRb), thrb (gene 30607) (UniProt Q9PVE4). In words: ATG_zfTRb_XSP1: Attagene TRANS-FACTORIAL Multi-Species (XSP1) HepG2 Assay for zebrafish Thyroid Hormone Receptor beta (TRb) (AID 2283809). The gist of the method:
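HepG2 cells transiently transfected with multiplexed GAL4-UAS reporter units expressing chimeric zebrafish TRb–Gal4. Dosed 24 h with 3 nM 6-alpha-fluorotestosterone present; reporter mRNA measured by RT-PCR, HpaI digestion and capillary electrophoresis; gain of signal versus DMSO.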

A short description of test [13]: ATG_XTT_Cytotoxicity_XSP1: Cytotoxicity Assessment in the Attagene TRANS-FACTORIAL Multi-Species (XSP1) HepG2 Assay (AID 2283810). The gist of the method: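 XTT viability readout taken at 24 hours post-dosing in HepG2 liver cells co-treated with 3 nM 6-alpha-fluorotestosterone. Signal loss relative to DMSO controls reflects cytotoxicity.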
Test [14] concerns the target GAL4 Transcription Factor (Internal Marker), GAL4 (gene 855828) (UniProt P04386). As to the kind of experiment: ATG_GAL4_XSP1: Attagene TRANS-FACTORIAL Multi-Species (XSP1) HepG2 Assay for GAL4 Transcription Factor (Internal Marker) (AID 2283789). Summed up: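 HepG2 cells transiently transfected with multiplexed GAL4-UAS reporter units were exposed for 24 h with 3 nM 6-alpha-fluorotestosterone present. Reporter mRNA was quantified by RT-PCR, FAM labelling, HpaI digestion and capillary electrophoresis; background-control readout, gain-of-signal versus DMSO.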

A short description of test [15]: ATG_M_32_XSP1: Attagene TRANS-FACTORIAL Multi-Species (XSP1) HepG2 Assay for M32 Transcription Factor (Internal Marker) (AID 2283799). The gist of the method: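 HepG2 cells transiently transfected with multi-species TRANS reporter units, dosed 24 h with 3 nM 6-alpha-fluorotestosterone present. Internal-marker reporter mRNA quantified by RT-PCR and capillary electrophoresis; positive-direction fit versus DMSO.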

Test [16] has as its system zebrafish Peroxisome Proliferator-activated Receptor gamma (PPARg), gene 557037. As to the kind of experiment: ATG_zfPPARg_XSP1: Attagene TRANS-FACTORIAL Multi-Species (XSP1) HepG2 Assay for zebrafish Peroxisome Proliferator-activated Receptor gamma (PPARg) (AID 2283801). The gist of the method:
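HepG2 cells transiently transfected with GAL4-UAS reporter units including a zebrafish PPARg–GAL4 chimera, dosed 24 h with 3 nM 6-alpha-fluorotestosterone present. Reporter mRNA quantified by RT-PCR, FAM labelling, HpaI digestion and capillary electrophoresis; induction versus DMSO.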

Test [17] has as its target human Thyroid hormone Receptor alpha (TRa), THRA (gene 7067) (UniProt P10827). In words: ATG_hTRa_XSP1: Attagene TRANS-FACTORIAL Multi-Species (XSP1) HepG2 Assay for human Thyroid hormone Receptor alpha (TRa) (AID 2283805). The gist of the method: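 HepG2 cells transiently transfected with GAL4-UAS reporter units expressing chimeric NR-Gal4 proteins, dosed 24 hours with 3 nM 6-alpha-fluorotestosterone present. Reporter mRNA measured by RT-PCR and capillary electrophoresis; gain of signal fitted versus DMSO.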

Inconclusive results are not listed. The source made the active and inactive calls. How the source made its calls: active means hit-call score of the fitted dose curve at least 0.9, where 1 is the maximum; inconclusive means response in the unintended direction; inactive means score below 0.9.

By AC50 is commonly meant the midpoint of the concentration-response curve, whichever way the signal moves.

Sequence of human Thyroid hormone Receptor beta (TRb), THRB (gene 7068) (P10828 whole entry, looked up, the tested form may be a part): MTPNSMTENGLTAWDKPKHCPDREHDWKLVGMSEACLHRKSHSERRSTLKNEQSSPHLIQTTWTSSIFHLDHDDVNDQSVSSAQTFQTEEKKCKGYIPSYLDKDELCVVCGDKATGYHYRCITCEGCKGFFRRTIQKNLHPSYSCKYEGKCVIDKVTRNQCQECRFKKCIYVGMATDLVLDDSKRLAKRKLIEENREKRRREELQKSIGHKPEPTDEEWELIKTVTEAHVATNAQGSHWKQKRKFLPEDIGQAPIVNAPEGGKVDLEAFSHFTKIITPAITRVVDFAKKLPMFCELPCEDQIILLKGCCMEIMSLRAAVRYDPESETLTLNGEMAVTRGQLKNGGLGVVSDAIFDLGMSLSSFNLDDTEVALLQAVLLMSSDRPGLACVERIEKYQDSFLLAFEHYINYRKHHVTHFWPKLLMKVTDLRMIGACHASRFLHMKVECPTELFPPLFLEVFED
Sequence of zebrafish Thyroid Hormone Receptor alpha (TRa), thraa (gene 30670) (Q98867 whole entry, looked up, the tested form may be a part): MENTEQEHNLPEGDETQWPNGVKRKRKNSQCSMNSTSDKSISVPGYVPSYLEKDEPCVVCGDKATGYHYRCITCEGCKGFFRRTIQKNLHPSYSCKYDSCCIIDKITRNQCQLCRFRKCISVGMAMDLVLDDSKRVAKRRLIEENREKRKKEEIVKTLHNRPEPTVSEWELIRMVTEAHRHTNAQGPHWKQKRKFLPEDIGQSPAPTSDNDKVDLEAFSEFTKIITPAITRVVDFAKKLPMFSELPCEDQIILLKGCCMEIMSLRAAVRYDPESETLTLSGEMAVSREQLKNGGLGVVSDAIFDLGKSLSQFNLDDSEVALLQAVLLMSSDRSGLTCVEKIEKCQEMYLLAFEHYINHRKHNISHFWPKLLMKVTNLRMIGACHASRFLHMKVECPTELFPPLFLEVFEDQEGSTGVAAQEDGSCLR
Sequence of mouse Peroxisome Proliferator-activated Receptor gamma (PPARg), Pparg (gene 19016) (P37238 whole entry, looked up, the tested form may be a part): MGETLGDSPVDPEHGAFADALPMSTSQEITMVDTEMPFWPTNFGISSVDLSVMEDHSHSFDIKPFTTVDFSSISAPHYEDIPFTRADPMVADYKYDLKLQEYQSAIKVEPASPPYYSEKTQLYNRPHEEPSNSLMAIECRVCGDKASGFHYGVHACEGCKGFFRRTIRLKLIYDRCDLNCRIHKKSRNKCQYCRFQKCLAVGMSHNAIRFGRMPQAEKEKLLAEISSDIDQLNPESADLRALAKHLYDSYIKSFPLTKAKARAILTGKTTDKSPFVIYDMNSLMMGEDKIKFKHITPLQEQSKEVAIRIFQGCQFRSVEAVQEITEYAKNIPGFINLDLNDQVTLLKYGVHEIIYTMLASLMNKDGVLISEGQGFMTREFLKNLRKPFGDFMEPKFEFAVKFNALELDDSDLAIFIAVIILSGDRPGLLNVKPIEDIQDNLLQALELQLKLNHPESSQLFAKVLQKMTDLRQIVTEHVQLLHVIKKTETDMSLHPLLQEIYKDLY
Sequence of zebrafish Thyroid Hormone Receptor beta (TRb), thrb (gene 30607) (Q9PVE4 whole entry, looked up, the tested form may be a part): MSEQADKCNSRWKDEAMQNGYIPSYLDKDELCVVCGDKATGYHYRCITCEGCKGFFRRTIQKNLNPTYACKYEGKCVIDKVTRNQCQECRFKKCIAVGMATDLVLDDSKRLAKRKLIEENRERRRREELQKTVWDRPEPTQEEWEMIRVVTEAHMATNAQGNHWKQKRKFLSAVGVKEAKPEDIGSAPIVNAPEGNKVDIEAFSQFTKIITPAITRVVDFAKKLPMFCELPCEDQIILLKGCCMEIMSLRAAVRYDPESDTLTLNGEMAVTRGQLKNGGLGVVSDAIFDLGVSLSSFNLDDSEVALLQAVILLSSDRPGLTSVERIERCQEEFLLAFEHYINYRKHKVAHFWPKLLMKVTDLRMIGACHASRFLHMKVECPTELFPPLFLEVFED
Sequence of frog Thyroid hormone Receptor alpha (TRa), thra-a (gene 397942) (P15204 whole entry, looked up, the tested form may be a part): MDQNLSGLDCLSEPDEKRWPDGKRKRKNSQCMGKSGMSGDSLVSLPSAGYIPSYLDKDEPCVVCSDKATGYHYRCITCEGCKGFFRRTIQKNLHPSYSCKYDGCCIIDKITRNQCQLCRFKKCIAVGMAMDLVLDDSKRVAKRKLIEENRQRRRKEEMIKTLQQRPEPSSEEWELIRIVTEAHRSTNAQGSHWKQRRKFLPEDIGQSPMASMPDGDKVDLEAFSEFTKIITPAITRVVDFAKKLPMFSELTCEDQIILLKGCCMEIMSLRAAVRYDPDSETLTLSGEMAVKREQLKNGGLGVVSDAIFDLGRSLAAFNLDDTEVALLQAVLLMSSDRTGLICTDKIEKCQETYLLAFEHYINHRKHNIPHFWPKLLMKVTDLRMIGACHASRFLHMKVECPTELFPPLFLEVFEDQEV
Sequence of Nuclear receptor subfamily 1 group I member 2 (Mus musculus) (O54915 whole entry, looked up, the tested form may be a part): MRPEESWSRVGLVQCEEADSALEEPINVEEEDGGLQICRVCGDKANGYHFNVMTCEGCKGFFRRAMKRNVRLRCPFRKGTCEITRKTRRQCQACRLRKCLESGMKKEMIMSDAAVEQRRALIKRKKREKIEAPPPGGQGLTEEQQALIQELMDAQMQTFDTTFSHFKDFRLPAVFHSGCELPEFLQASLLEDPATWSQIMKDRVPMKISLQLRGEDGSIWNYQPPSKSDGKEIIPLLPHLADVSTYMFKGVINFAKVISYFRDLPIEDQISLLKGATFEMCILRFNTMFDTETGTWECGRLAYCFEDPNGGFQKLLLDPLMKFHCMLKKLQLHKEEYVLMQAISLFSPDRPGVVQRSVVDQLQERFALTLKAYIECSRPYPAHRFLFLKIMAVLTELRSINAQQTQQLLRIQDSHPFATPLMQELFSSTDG
Sequence of Peroxisome proliferator-activated receptor gamma (Homo sapiens) (P37231 whole entry, looked up, the tested form may be a part): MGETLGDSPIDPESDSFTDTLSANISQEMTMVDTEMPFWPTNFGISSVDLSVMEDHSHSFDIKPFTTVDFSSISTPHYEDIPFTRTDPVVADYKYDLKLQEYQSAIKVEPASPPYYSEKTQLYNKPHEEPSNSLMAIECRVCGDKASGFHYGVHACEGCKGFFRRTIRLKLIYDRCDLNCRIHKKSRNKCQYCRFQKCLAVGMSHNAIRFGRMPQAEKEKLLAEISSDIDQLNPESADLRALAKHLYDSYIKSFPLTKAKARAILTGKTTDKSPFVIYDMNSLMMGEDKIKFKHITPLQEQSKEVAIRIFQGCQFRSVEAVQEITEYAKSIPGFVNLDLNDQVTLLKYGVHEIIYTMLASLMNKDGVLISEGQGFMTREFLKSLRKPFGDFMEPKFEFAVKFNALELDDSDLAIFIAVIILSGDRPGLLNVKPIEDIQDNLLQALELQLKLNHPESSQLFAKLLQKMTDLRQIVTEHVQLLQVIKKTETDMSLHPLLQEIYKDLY
Sequence of human Thyroid hormone Receptor alpha (TRa), THRA (gene 7067) (P10827 whole entry, looked up, the tested form may be a part): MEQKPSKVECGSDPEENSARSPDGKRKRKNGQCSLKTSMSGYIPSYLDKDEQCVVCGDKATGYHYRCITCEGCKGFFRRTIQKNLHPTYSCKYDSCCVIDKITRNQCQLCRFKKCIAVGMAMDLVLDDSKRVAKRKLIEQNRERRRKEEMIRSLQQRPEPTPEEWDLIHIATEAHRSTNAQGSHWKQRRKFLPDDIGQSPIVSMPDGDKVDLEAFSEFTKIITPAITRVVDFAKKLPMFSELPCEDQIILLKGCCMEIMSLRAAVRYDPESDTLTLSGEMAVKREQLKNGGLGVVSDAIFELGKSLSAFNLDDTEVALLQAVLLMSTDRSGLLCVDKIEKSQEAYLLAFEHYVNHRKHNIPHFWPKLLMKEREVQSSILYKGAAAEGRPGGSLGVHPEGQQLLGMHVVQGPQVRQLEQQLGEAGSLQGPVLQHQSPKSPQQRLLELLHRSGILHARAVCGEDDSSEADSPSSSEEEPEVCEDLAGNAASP
Sequence of Estrogen receptor beta (Homo sapiens) (Q92731 whole entry, looked up, the tested form may be a part): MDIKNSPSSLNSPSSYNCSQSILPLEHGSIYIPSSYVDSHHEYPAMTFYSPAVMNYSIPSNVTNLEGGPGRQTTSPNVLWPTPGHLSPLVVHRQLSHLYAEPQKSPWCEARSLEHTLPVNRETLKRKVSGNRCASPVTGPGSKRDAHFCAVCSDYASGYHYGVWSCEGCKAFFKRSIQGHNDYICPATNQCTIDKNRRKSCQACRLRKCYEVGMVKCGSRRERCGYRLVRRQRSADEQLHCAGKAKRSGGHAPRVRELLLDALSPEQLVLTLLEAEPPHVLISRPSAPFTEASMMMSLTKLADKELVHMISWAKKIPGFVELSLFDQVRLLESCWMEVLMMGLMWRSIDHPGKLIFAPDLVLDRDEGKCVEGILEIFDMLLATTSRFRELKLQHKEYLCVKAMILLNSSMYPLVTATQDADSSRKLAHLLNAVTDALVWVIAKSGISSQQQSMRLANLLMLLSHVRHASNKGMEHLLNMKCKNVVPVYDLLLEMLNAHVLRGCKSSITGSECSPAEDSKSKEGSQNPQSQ

In the case of `CC(=O)S[C@H](C(=O)N[C@H]1Cc2ccccc2[C@H]2CCC[C@@H](C(=O)O)N2C1=O)C(C)C`, the outcome in test [1] was inactive.
The same measure, in the same setting: the value for `NC1CCCCC1` was “inactive”; that for `COC(=O)CCC(=O)OC` was “inactive”.
For `CCc1cc(C2=C(C(=O)O)N(c3ccccc3C(F)(F)F)S(=O)(=O)c3ccccc32)cc2c1OCO2`, the AC50 in [1] is 15.8 µM (active).
As for `O=NO`, the call in [1] was inactive.
On the same count and under the same terms, under `CCCCCCCC(=O)OC` stands “inactive”.
Same read-out and setting: under `C=CCc1ccc(OC)c(OC)c1` stands “inactive”; under `OCC(CO)n1cnc(-c2ccc(F)cc2)c1-c1ccnc(Oc2ccccc2)n1`, “inactive”.
Still for that read-out and setting: under `CN(C)CCCN(C)CCCN(C)C` stands “inactive”.
On to `CCCCCCCCCCCCCCOS(=O)(=O)O`, for which the AC50 in [1] is 74.5 µM (active).
Still for that read-out and setting: the value for `CN(C)C(=O)NC1(c2ccccc2)CCN(CC[C@@]2(c3ccc(F)c(F)c3)CN(C(=O)c3ccccc3)CCO2)CC1` was 25.4 µM (active).
For the compound `CC(=O)OCC(COC(C)=O)OC(C)=O`, in test [1], the outcome was inactive.
Still for that read-out and setting: the value for `O=C(O)CC(O)(CC(=O)O)C(=O)O` was “inactive”; that for `Cc1cn([C@H]2C=C[C@@H](CO)O2)c(=O)[nH]c1=O` was “inactive”.
With `Oc1ccccc1O`, in test [1], the AC50 is 90.5 µM (active).
Still for that read-out and setting: the value for `CN(C)C(=O)NC1(c2ccccc2)CCN(CCC[C@]2(c3ccc(Cl)c(Cl)c3)CCCN(C(=O)c3ccccc3)C2)CC1` was 14.6 µM (active).
On the same count and under the same terms, the value for `Cc1ccc(C(C)(C)C)c(O)c1` was 75.6 µM (active).
With `C/C=C/c1ccc(OC)cc1`, in [1], the call was inactive.
Same read-out and setting: under `CC(C)COC(=O)CCCCC(=O)OCC(C)C` stands “inactive”.
Same read-out and setting: under `O=C(O)CN(CC(=O)O)CC(=O)O` stands “inactive”.
`CO[C@@H]1COCC[C@@H]1N[C@@H]1CC[C@@](C(=O)N2CCc3ncc(C(F)(F)F)cc3C2)(C(C)C)C1`: the AC50 in [1] was 21.3 µM (active).
On to `CC1(C)C(=O)NC(=O)N1CO`, for which the result in test [1] was inactive.
As to `O=C(N[C@@H](c1ccccc1)[C@@H]1CCCCN1)c1cccc(C(F)(F)F)c1Cl`, the AC50 in test [1] was 15.3 µM (active).
For the compound `CC(=O)OC1CC(C)OC(C)O1` (centres undefined), in test [1], the result was inactive.
For `COc1ccc(C(=O)Nc2nc3ccccc3c(NCc3ccccc3)c2C#N)cc1`, in [1], the compound was classed as inactive.
In the case of `COc1ccc(OC(F)(F)F)cc1CN[C@H]1CCCN[C@H]1c1ccccc1`, the AC50 in [1] was 14.9 µM (active).
Take `O=C1c2c(O)cccc2Cc2cccc(O)c21`: the result in [1] was inactive.
Regarding `CCCCCCC(C=O)=Cc1ccccc1`, in test [1], the concentration at half-maximal activity (AC50) is 74.7 µM (active).
Still for that read-out and setting: under `Oc1ccc(O)cc1` stands 11.3 µM (active).
On to `O=C1NC(=O)C(c2ccccc2)(c2ccccc2)N1`, for which, in test [1], the result was inactive.
On the same count and under the same terms, the value for `CC(C)c1cccc(C(C)C)c1` was “inactive”.
Same read-out and setting: the value for `C/C=C/C=C/C(=O)O` was “inactive”.
As to `CC(=O)O[C@]1(C(C)=O)CC[C@H]2[C@@H]3C=C(Cl)C4=CC(=O)[C@@H]5C[C@@H]5[C@]4(C)[C@H]3CC[C@@]21C`, the results for the AC50 in test [2], in [6] and in test [7] were 8.21 µM (active), 20.2 µM (active) and 0.347 µM (active), respectively. The compound was called inactive in test [3], in test [4], in test [5], in [8], in [9] and in [10]. The outcome in test [11], in test [12] and in test [13] was inactive.
Turning to `CCN(CC)CCOc1ccc(C(=C(Cl)c2ccccc2)c2ccccc2)cc1`, the compound was called inactive in test [14], in test [3], in [4], in test [15], in test [5] and in test [16]. For the same compound, the outcome in [6] and in [7] was inactive. Further, the AC50 was 0.945 µM (active) in [8]; 1.93 µM (active) in test [17]; 1.13 µM (active) in test [9]; 2.96 µM (active) in test [10]; 2.02 µM (active) in test [11]; 1.57 µM (active) in test [12]. The AC50 in test [13] is 31.4 µM (active).

The record behind these values is PubChem BioAssay (EPA / NIEHS).
